# From ChEMBL document CHEMBL3988442, “University of Dundee, Small-Polar-MMV Screening Library” (2021)
# Key:
# [1] = molecular target: T1, Aspartate--tRNA(Asp/Asn) ligase (Mycobacterium tuberculosis (strain ATCC 25618 / H37Rv)) (UniProt P9WFW3); test: Assay for Asp RNA synthetase-1 from Mycobacterium tuberculosis; format: functional; parameters: scale not given: direction of the effect not stated beside the values; settings: 30 µM; further: in the data most compounds retested in dose-response had high values
# T1 sequence (whole entry): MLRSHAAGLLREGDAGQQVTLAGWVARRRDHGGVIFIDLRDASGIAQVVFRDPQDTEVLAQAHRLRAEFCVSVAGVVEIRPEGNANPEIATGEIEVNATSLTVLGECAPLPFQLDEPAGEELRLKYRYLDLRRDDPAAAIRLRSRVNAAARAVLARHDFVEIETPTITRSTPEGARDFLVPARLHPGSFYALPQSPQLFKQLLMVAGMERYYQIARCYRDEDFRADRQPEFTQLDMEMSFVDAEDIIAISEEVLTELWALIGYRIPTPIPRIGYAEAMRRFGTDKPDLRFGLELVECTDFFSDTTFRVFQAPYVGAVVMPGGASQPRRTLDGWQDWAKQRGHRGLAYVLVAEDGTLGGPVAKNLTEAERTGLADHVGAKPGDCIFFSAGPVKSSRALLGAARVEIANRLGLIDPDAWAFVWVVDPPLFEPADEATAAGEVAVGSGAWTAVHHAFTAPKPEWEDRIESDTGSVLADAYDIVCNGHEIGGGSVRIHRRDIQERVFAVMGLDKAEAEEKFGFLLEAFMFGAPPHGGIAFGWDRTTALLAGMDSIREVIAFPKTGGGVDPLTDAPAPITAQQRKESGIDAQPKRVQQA
# [2] = molecular target: Shiga toxin 2 (Escherichia coli O157:H7) (UniProt P09385+P09386); test: E. coli 0.157:H7 Shiga Toxin SOP - stx2 screening assay; format: functional; parameters: scale not given: direction of the effect not stated beside the values; settings: 30 µM
Structure (SMILES),Percent Effect [1] [%],Percent Effect [2] [%]
Cc1ccc(-c2csc(N)c2C#N)cc1,-4.7,-3.71
CCc1noc(C2CCN(C(=O)CCn3nc(C)cc3C)CC2)n1,8.14,-32.8
NC(=O)C1CCN(C(=O)c2cccc(CN3CCOCC3)c2)CC1,-1.59,3.51
O=C(Nc1nnc(C2CC2)s1)NC1CCN(Cc2ccccc2)C1 (configuration not stated),-0.344,-174
Cc1noc(Cl)c1CC(=O)N1CCCC(n2cccn2)C1 (configuration not stated),2.08,32.6
Cn1ncc2c(=O)[nH]c(N3CCN(C(=O)c4ccsc4)CC3)nc21,1.3,13.3
Cc1csc2c(=O)n3c(nc12)CCN(C(=O)c1cccnc1)CC3,-0.521,6.12
CN(CCCc1cnn(C)c1)C(=O)C1COc2ccccc2C1 (configuration not stated),11.4,-16.4
COCc1ccccc1CNc1cc(N2CCCC2CO)ncn1 (configuration not stated),-1.49,-4.23
CCc1ccc(-n2c(=O)[nH]c3nc(N4CCSCC4)ncc3c2=O)cc1,15.3,-13.5
COc1ccc(Br)c(C(=O)N2CCC(c3n[nH]c(C4CC4)n3)CC2)c1,0.422,-39.5
CC(C)c1ccc(C(O)Cn2c(=O)c(C#N)cn(C3CC3)c2=O)cc1 (configuration not stated),2.61,14.3
CS(=O)(=O)N[C@@H]1CN(C(=O)c2ccccn2)[C@@H]2CCCO[C@@H]21,-4.14,3.94
c1ncn(CC2CCCCN2Cc2csc(C3CCCC3)n2)n1 (configuration not stated),-7.74,-35.6
CC(=O)N1CC(=O)N(c2ccccc2)CC12CCN(CC1CC1)C2 (configuration not stated),13.8,-1.67
O=C(CSc1ccccn1)N1C[C@H]2CC[C@@H]1CN(Cc1cscn1)C2,-1.93,-6.72
